Measurements as given in PubChem BioAssay (EPA / NIEHS).
The source made the active and inactive calls. How the source made its calls: active means hit-call score of the fitted dose curve at least 0.9, where 1 is the maximum; inactive means score below 0.9.

The compounds below were run on UDP glucuronosyltransferase (UGT1A6), UGT1A6 (gene 54578) (assay: LTEA_HepaRG_UGT1A6: Life Technologies and Expression Analysis (LTEA) Assay for UDP glucuronosyltransferase (UGT1A6) using HepaRG (AID 2283539)). Settings: mRNA level, 48 h; actives raise or lower the signal.
In short: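 Measures mRNA change in HepaRG hepatic cells exposed 48 h to chemicals (eight-point, maximum 100 uM, 0.5% DMSO vehicle) in serum-free induction medium. Expression normalized to endogenous controls; DMSO served as negative control and baseline.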

Row | Structure (SMILES) | AC50 | outcome
1 | Cc1cc(CCN2CCN(c3nsc4ccccc34)CC2)cc2c1NC(=O)CC2(C)C | 79.5 µM (active) | 
2 | c1ccc2c(c1)Cc1ccccc1-2 |  | inactive
3 | COC(=O)CCCCC(=O)OC |  | inactive
4 | C#C[C@]1(O)CC[C@H]2[C@@H]3CCC4=CC(=O)CC[C@@H]4[C@H]3CC[C@@]21C |  | inactive
5 | CC(=O)NC1(c2cccc(F)c2)CCN(CC[C@@]2(c3ccc(Cl)c(Cl)c3)CN(c3ccccc3)C(=O)CO2)CC1 |  | inactive
6 | CC(O)CO (stereo not drawn) |  | inactive
7 | COCC(C)OCC(C)O (stereo not drawn) |  | inactive
8 | CC(=O)CC(C)(C)O |  | inactive
9 | CC(C)(C)c1cc(C(C)(C)C)c(O)c(C(C)(C)C)c1 | 14.5 µM (active) | 
10 | CN1CCC[C@H]1c1cccnc1 |  | inactive
11 | CC(C)(C)CC(C)(C)c1ccc(O)c(-n2nc3ccccc3n2)c1 |  | inactive
12 | Nc1cccc2c(N)cccc12 |  | inactive
13 | CCC(=C(c1ccc(O)cc1)c1ccc(OCCN(C)C)cc1)c1ccccc1 |  | inactive
14 | CC[C@H](C)[C@@H](C(=O)O)n1sc2ccccc2c1=O |  | inactive
15 | OC1CCC(C2CCCCC2)CC1 (stereo not drawn) |  | inactive
16 | O=[N+]([O-])c1ccc(O)cc1 |  | inactive
17 | CCN(CC)CCNc1ccc(CNC=O)c2sc3ccc(OC)cc3c(=O)c12 | 72 µM (active) | 
18 | O=C(OCCOCCOC(=O)c1ccccc1)c1ccccc1 |  | inactive
19 | CCC(C)(C)C1CCC(O)CC1 (stereo not drawn) |  | inactive
20 | CCCCCCCCOC(=O)CCCCCCCCC(=O)OCCCCCCCC |  | inactive
21 | CC[C@H](c1ccc(O)cc1)[C@@H](CC)c1ccc(O)cc1 |  | inactive
22 | CCCCCCCCC(=O)O |  | inactive
23 | CCCCOCCO |  | inactive
